# Results filed as inconclusive are left out. A call without a number means that no potency is given here. Calls of active or inactive are those of the source. Calls come from the whole dose curve; as a rule, active = well fitted inhibition curve with a large enough effect in the repeat runs; inconclusive = weak or mixed curves; inactive = no such curve, though single readings can be large or run the other way.
# Biological target: Estrogen receptor (Homo sapiens) (UniProt P03372)
# Assay: qHTS assay to identify small molecule antagonists of the estrogen receptor alpha (ER-alpha) signaling pathway using the BG1 cell line in the presence of 0.1 nM 17-beta-estradiol (AID 1259244); note: nearly all actives have a fitted effect of over 50% in size
# Conditions: VM7Luc4E2 (BG1) ERE-luciferase, antagonist mode, 0.1 nM E2, 22 h; series mostly up to 92.4 µM
# Source text: National Center for Advancing Translational Sciences [NCATS]
# NIH Chemical Genomics Center [NCGC]
# U.S. Environmental Protection Agency [EPA]
# National Institutes of Environmental Health Sciences [NIEHS]
# National Toxicology Program [NTP]
# U.S. Food and Drug Administration [FDA]
# Estrogen receptor (ER), a member of the nuclear hormone receptor plays an important role in development, metabolic homeostasis and reproduction. Two subtypes of ER, ER-alpha and ER-beta, have similar expression patterns with some uniqueness in both types. Endocrine disrupting chemicals (EDCs) and their interactions with steroid hormone receptors like ER causes disruption of normal endocrine function. Therefore, it is important to understand the effect of environmental chemicals in ER signaling pathway. For identifying ER antagonists, VM7Luc4E2 cell line was used to screen against Tox21 compound libraries.
# VM7Luc4E2 cell line (provided by Denison MS, University of California) endogenously express full-length ER-alpha and is stably transfected with a plasmid containing four estrogen responsive elements (ERE) upstream of a luciferase reporter gene. The current screening for identification of ER-alpha inhibitors against Tox21 compound libraries used lower concentration (0.1 nM) of 17beta-Estradiol as a stimulator.
# Tox21 Assay Protocol Summary:
# VM7Luc4E2 cells were cultured in phenol red free assay medium containing 10% charcoal stripped FBS for 5 days prior to the assay. The cells were dispensed at 4,000 cells/well in 4 uL of assay medium into white wall/solid-bottom 1536-well plates (Corning Life Sciences, Corning, NY) using a Multidrop Combi (ThermoFisher Scientific, Waltham, MA) dispenser. After the assay plates were incubated at 37C and 5% CO2 for 24 hr, 23 nL of compounds dissolved in DMSO, positive controls or DMSO only was transferred to the assay plates by a Pintool station (Kalypsys, San Diego, CA). The transfer of compounds was followed by the addition of 1 uL of 0.1 nM (final concentration) agonist (17beta-Estradiol)/assay medium using a Flying Reagent Dispenser (FRD, Aurora Discovery, San Diego, CA). The plates were incubated at 37C and 5% CO2 for 22 hr. For luciferase reporter gene assay, 4 uL of ONE-Glo reagent (Promega Corporation, Madison, WI) was added to each well using the FRD and after 30 min incubation at room temperature luminescence intensity was measured using ViewLux plate reader (PerkinElmer, Shelton, CT).
# Chain of Estrogen receptor (Homo sapiens) (P03372 whole entry, looked up): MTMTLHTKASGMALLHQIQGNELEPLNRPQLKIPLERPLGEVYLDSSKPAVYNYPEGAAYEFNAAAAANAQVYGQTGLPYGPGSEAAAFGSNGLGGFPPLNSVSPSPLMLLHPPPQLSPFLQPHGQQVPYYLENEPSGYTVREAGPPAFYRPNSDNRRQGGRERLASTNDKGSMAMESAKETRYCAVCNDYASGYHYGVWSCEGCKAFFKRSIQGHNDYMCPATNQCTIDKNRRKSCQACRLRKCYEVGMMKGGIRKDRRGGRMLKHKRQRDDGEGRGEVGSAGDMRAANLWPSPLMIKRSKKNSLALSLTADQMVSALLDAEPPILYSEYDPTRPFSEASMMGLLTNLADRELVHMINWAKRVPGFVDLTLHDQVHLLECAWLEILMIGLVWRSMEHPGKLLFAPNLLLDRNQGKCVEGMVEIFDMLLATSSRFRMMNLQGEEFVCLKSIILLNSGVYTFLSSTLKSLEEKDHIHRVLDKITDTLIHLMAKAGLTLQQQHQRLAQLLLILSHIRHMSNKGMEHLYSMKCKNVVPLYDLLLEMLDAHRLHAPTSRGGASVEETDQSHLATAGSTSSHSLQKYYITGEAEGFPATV
SMILES,Potency,"activity change, negative = inhibition"
CCCCOC(=O)C(C)OC(=O)CCC (stereo not given),inactive,–
Nc1ccc(/C=C/c2ccc(N)cc2S(=O)(=O)O)c(S(=O)(=O)O)c1,–,6.51% [at 0.349 µM] (inactive)
CCN(CC)C(=O)C1CN2CCc3cc(OC)c(OC)cc3C2CC1OC(C)=O (stereo not given),inactive,–
CO[Si](CCCCl)(OC)OC,inactive,–
O=P(O)(O)OCC(O)CO (stereo not given),inactive,–
Cc1cccc(C(=O)O)c1[N+](=O)[O-],inactive,–
CC(=O)N1CCN(c2ccc(O)cc2)CC1,inactive,–
Cc1nc(C)nc(N2C[C@@H](C)N(c3ccnc([C@@H](C)O)n3)[C@@H](C)C2)n1,inactive,–
CC(C)COC(=O)CC(C(=O)OCC(C)C)S(=O)(=O)O (stereo not given),inactive,–
NCCc1ccn[nH]1,inactive,–
CC(C)CCCCCCOC(=O)C1CCCCC1C(=O)OCCCCCCC(C)C (stereo not given),inactive,–
CCS(=O)(=O)CCn1c([N+](=O)[O-])cnc1C,inactive,–
CCC(C)(C)C1CCC(=O)CC1,inactive,–
OC[C@@H](O)[C@H](O)[C@@H](O)[C@@H](O)CO,inactive,–
CC(C)SCc1ccco1,inactive,–
CCCCCCCCCCCCOC(C)=O,inactive,–
O=S1(=O)CCCC1,inactive,–
C=C[Si](C)(C)O[Si](C)(C)C=C,inactive,–
C=CCOCC(CO)(COCC=C)COCC=C,inactive,–
CCOC(=O)C(C)(C)C,inactive,–

SMILES,Potency,"activity change, negative = inhibition"
CCCCCCCCCCCCCC(=O)OC,inactive,–
CCN(CCO)c1cccc(C)c1,inactive,–
CC(C)C(=O)Nc1cccc(C(F)(F)F)c1,inactive,–
Cc1cc(O)c2c(c1)C(=O)c1cccc(O)c1C2=O,inactive,–
CC(CC(=O)O)CC(C)(C)C (stereo not given),inactive,–
CCCCCC(=O)OCC,inactive,–
CCCCC(CC)COC(=O)c1ccccc1 (stereo not given),inactive,–
COC(/C=C(\C)CCC=C(C)C)OC,inactive,–
CC(C)CCCC(C)CC=O (stereo not given),inactive,–
O=C1OC(=O)c2ccccc21,inactive,–
CC(C)CCC(=O)CCC(C)C,inactive,–
CCN(CCC#N)c1ccccc1,inactive,–
COc1cccc2sc(N)nc12,inactive,–
CC1=NN(c2ccc(S(=O)(=O)O)cc2)C(=O)C1N=Nc1ccccc1 (stereo not given),inactive,–
Cc1cccc(Nc2ccncc2S(=O)(=O)NC(=O)NC(C)C)c1,inactive,–
F[Si-2](F)(F)(F)(F)F,inactive,–
CCCCCC1Nc2cc(C(F)(F)F)c(S(N)(=O)=O)cc2S(=O)(=O)N1 (stereo not given),inactive,–
CCCCCCCC/C=C\CCCCCCCC(=O)OC[C@@H](O)[C@H]1OC[C@H](O)[C@H]1O,inactive,–
Cc1cc(C)cc([N+](=O)[O-])c1,inactive,–
CCCCCCCCOC(C)=O,inactive,–

# Source: PubChem BioAssay (Tox21)
